Assay outcomes (PubChem)
Hits are enriched below; roughly 1.8% of the tested compounds scored in any of these assays.
S1P2 antag – antagonists of human S1P2 receptor. cell-based S1P2 antagonist assay, inhibition at 5 uM. inhibition, % at 5 µM. 97,000 tested, 0.21% active. AID 736; in the data active means inhibition above about 45%;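 further: CRE beta-lactamase reporter cells expressing human S1P2 stimulated with S1P; 0% = agonist at EC80 alone and 100% = agonist plus reference antagonist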
Target sequence (O95136 whole entry, looked up): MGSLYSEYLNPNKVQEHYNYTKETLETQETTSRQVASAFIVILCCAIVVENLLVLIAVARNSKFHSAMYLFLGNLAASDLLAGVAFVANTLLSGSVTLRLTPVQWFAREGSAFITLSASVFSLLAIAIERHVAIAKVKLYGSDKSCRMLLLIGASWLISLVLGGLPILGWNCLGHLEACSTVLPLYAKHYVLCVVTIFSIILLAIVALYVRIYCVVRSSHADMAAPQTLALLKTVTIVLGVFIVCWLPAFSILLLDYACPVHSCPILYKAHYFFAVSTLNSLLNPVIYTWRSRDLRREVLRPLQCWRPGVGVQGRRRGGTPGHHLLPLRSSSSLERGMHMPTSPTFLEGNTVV
GALR2 blocker – GALR2 (human) receptor antagonism. GALR2-expressing cells, antagonist mode. 140,000 tested, 0.39% active. inhibition, % at 4 µM. O43603; in the data active means inhibition above about 27%;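 further: cells stimulated with galanin 1-16 at roughly its EC80; 0% = agonist challenge control and 100% = basal control without agonist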
MRP1 act – MRP-1 activation. AID 799. H69AR cells + doxorubicin, viability rescue, CellTiter-Glo. 140,000 tested, 0.61% active. viability increase, % at 10 µM;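 active means viability gain under doxorubicin at or above a set limit, the compound median plus 3 SD, cut at about 4.7% in these data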;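 further: MRP-1 overexpressing cells given doxorubicin 25 µM after compound pretreatment; 18-22 h compound pretreatment then 72 h with doxorubicin before readout; 0% = doxorubicin-only wells and 100% = vehicle-treated cells without doxorubicin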
S1P2 agonist – activates the human S1P2 receptor; O95136; 97,000 tested, 0.46% active; S1P2-expressing cell line, agonist reporter read-out; activation, % at 4.5 µM; in the data active means activation above about 16%;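 further: 0% = vehicle low control and 100% = maximal reference agonist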
GALR2 ag – agonists of human galanin receptor 2 (GALR2) | 140,000 tested, 0.48% active | O43603 | activation, % (test concentration not listed) | AID 803 | GALR2-expressing cells, agonist activation read-out; in the data active means activation above about 5%, passing the limit was not always enough;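 further: 0% = vehicle buffer wells and 100% = reference agonist at full effect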
MRP reversal – reverses drug resistance mediated by MRP | AID 602 | 85,000 tested, 0.04% active | H69AR cells + 2 uM doxorubicin, CellTiter-Glo, 72 h | differential viability (reversal), % at 10 µM;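 active means viability drop by adding the cancer drug above about 55%, with treated viability meeting a 40% cutoff, limit read from the data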;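 further: viability without doxorubicin minus viability with 2 µM doxorubicin for each compound; larger differential means the compound sensitizes cells more to doxorubicin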
Numbers without * were called inactive; x = no result given.

SMILES | S1P2 antag | GALR2 blocker | MRP1 act | S1P2 agonist | GALR2 ag | MRP reversal
COCCCNC(=O)c1c(N)n(-c2ccc(S(N)(=O)=O)cc2)c2nc3ccccc3nc12 | -20 | 4 | -2 | 10 | 3 | x
COc1ccc(CC(=O)NC(C)(C)C)cc1S(=O)(=O)N1CCOCC1 | -15 | 12 | 0 | -2 | -2 | x
Cc1ccc(-c2ccc(/C=N/NC(=O)CN3CCCC3)o2)cc1Cl | 17 | -14 | -2 | -3 | -3 | x
O=C1CSC(=NC(=O)c2ccccc2)N1 | 16 | 2 | 6.2* | -7 | 0 | -12
COc1cccc(Cn2nnc(C(=O)NCc3ccc(F)cc3)c2N)c1 | 1 | 5 | 4.8* | -7 | -2 | 7
Cc1nc2c(ccc3nc(NC(=O)C(c4ccccc4)c4ccccc4)sc32)s1 | x | 12 | 15* | x | -1 | x
CCN1CCN(Cc2cc(=O)oc3ccc(Cl)cc23)CC1 | 4 | -1 | -2 | -8 | -2 | 1
O=C1c2ccccc2-c2nc3ccccc3n21 | 10 | 1 | 8.3* | -3 | -1 | 7
CC(=O)c1ccc(NC(=O)CN2C(=O)/C(=C/C(C)=C/c3ccccc3)SC2=S)cc1 | x | 15 | 8.5* | x | -2 | x
CC1CCc2c(C(=O)OCC(=O)Nc3cccc(S(=O)(=O)N4CCCCCC4)c3)csc2C1 (stereo not drawn) | x | -11 | 5.1* | x | 0 | x
CC(/C=C1\SC(=S)N(NC(=O)c2ccc(C)cc2)C1=O)=C\c1ccccc1 | -7 | -14 | 0 | -2 | -2 | x
O=C(Nc1ccc(N2CCOCC2)cc1)c1ccc(Cl)nc1 | 16 | -2 | -1 | -7 | -1 | 6
NC(=S)c1cc2ccc(O)cc2oc1=O | -52 | -1 | -2 | 38* | 14* | x
COc1cccc(Cn2c(N)c(C#N)c3nc4ccccc4nc32)c1OC | -37 | -15 | -2 | 24* | 4 | -10
COC(=O)c1ccc(CNC(=O)COC(=O)CC23CC4CC(CC(Br)(C4)C2)C3)cc1 | x | -10 | -2 | x | -1 | x
Cc1cccc(C2N(c3nccs3)C(=O)C3CCCN32)c1 (stereo not drawn) | -2 | 4 | -1 | -1 | -3 | 2
O=C(NN1C(=O)/C(=C/c2cccnc2)SC1=S)C(c1ccccc1)c1ccccc1 | 0 | -4 | 3 | -13 | -2 | x
Cc1cc(=O)n2nc(N3CCCC(C(=O)N4CCc5ccccc54)C3)sc2n1 (stereo not drawn) | 17 | 4 | -1 | -11 | -1 | 24
COc1ccccc1-n1c(SCC(=O)Nc2ccc(C)cc2)nc(O)cc1=O | 8 | 2 | 0 | -5 | 0 | -6
Cc1nc2cc(NC(=O)N(C)c3ccc4ccccc4c3)ccc2o1 | 4 | -35 | -1 | -2 | 5.0* | 1
Cc1ccc2[nH]c(=O)c(C(c3nnnn3C3CCCC3)N3CCCc4ccccc43)cc2c1 (stereo not drawn) | 1 | 10 | 19* | -6 | -2 | -20
C/C(=N/NC(=O)c1ccncc1)c1cc2ccc(O)cc2oc1=O | x | -24 | -1 | x | 7.5* | x
Cc1cc(/C=N/n2cnnc2)c(C)n1-c1ccc(Cl)cc1 | x | -11 | -3 | x | 0 | x
Cc1sc2nc(C3CC3)nc(N3CCN(S(=O)(=O)c4ccc(F)cc4)CC3)c2c1C | -8 | -16 | 6.6* | -5 | 0 | -21
Cc1cc(Cl)c(S(=O)(=O)NCc2cccnc2)cc1OCC(=O)NC1CCCCC1 | -1 | -1 | -2 | -2 | -1 | 9
SMILES | S1P2 antag | GALR2 blocker | MRP1 act | S1P2 agonist | GALR2 ag | MRP reversal
O=c1c2c(-c3ccco3)csc2nc(SCc2cn3cccnc3n2)n1-c1ccccc1 | -40 | -29 | -1 | 20* | 3 | 19
O=C(COc1ccc(Br)cc1)Nc1ccc(-c2nnc(-c3ccco3)o2)cc1 | 3 | 4 | 3 | -6 | -2 | 5
O=C(c1cccc(S(=O)(=O)N2CCc3ccccc3C2)c1)N1CCN(c2ccccc2)CC1 | x | -5 | -2 | x | -2 | x
O=C(Nc1cccc([N+](=O)[O-])c1)c1[nH]ncc1Cl | x | 25 | 6.1* | x | -1 | x
CCCc1nc(N)c(C#N)c(N)c1C#N | -37 | -4 | -1 | 17* | -1 | 8
CCc1ccc(-c2nc(-c3ccncc3)no2)cc1 | 5 | 1 | 5.8* | -8 | -3 | 11
COC(=O)/C(=C\Nc1ccc(Cl)c2ccccc12)c1ncc(C(F)(F)F)cc1Cl | 3 | 6 | -1 | -11 | -3 | -22
O=C(NCC1CCCO1)c1cc(-c2ccccc2)on1 (stereo not drawn) | -2 | 0 | -5 | -5 | -2 | 39
CCCCOC(=O)C(C)Nc1n[nH]c(=S)[nH]c1=O (stereo not drawn) | 6 | -3 | -3 | -5 | -3 | -10
Cc1nn2c(C(F)(F)F)cc(-c3ccc(Cl)cc3)nc2c1C(=O)N1CCOCC1 | 5 | 0 | -1 | -7 | 1 | -4
CC(C)(C)c1nc(N2CCN(C(=O)c3ccco3)CC2)c2nnn(Cc3ccccc3)c2n1 | 18 | -12 | 3 | 1 | 0 | -17
COc1ccc(OC)c(NC(=O)C2CCCN(S(=O)(=O)c3cccc4nsnc34)C2)c1 (stereo not drawn) | 9 | 9 | -2 | -5 | -2 | -31
COc1ccc(C2=Nc3ccc(Br)cc3C(c3ccccc3)N2CC(=O)NN)cc1 (stereo not drawn) | x | -3 | 4.8* | x | -3 | x
COc1cc(SC)ccc1C(=O)NCCOc1ccc(Cl)cc1 | x | -8 | 6.4* | x | -1 | x
COC(=O)C1=NN(C(C)=O)C2(CC(=O)N(c3cc(C)cc(C)c3)C2=O)C1 (stereo not drawn) | x | -12 | 0 | x | -1 | x
Cc1ccc(N=C2NC(=O)CS2)c(C)c1 | 19 | 0 | 0 | -2 | 0 | 1
O=C(NC1CCCC1)C(c1c[nH]c2ccccc12)N(C(=O)Cn1nnc(-c2ccc(Cl)cc2)n1)c1ccccc1 (stereo not drawn) | -6 | -9 | 11* | -7 | -1 | x
Cc1cc2nc(C3CCCN(C(=S)Nc4ccccc4C)C3)[nH]c2cc1C (stereo not drawn) | 6 | -2 | -3 | -1 | 0 | x
CCc1ccc(C2=NN(c3ccc(S(N)(=O)=O)cc3)C(c3ccc(F)cc3)C2)cc1 (stereo not drawn) | -4 | -18 | -3 | 17* | 39* | x
CN(C)c1oc(-c2ccc(OCc3ccccc3)cc2)nc1C#N | 1 | -3 | 4.7* | -2 | -2 | 2
CCCn1c(-c2cc(OC)c(OC)c(OC)c2)nc2nc3ccccc3nc21 | 5 | -10 | -4 | 17* | -1 | -4
C=CCNc1oc(/C=C/c2ccccc2)nc1C#N | -22 | 2 | -3 | 17* | 12* | x
O=C(NC1CCCC1)C(c1ccc(O)cc1)N(CC1CCCO1)C(=O)C1COc2ccccc2O1 (stereo not drawn) | 18 | 8 | -1 | -7 | -2 | 1
CC(C)Oc1ccc(-c2nn(-c3ccccc3)cc2/C=c2\sc3ncnn3c2=O)cc1 | -10 | -9 | 5.8* | -3 | 1 | -7
CCC(=O)Oc1ccc2c(C)cc(=O)oc2c1C | x | 10 | -3 | x | -1 | x
CCCCNc1c([N+](=O)[O-])cc(C(=O)O)cc1[N+](=O)[O-] | x | 3 | -2 | x | -1 | x
O=C1NCCc2c1[nH]c1c(Cl)ccc(Cl)c21 | 1 | 0 | -5 | -2 | -3 | 2
